# Results published in PubChem BioAssay (Tox21).
# Several values for one entry are separate records, joined by “and”; a condition that tells them apart may be missing. Identical values can stand only once. Inconclusive results are not listed. A call without a number means that no potency is given here. Some compounds were tested as several samples or in several runs, with calls that do not always agree. Activity calls are given as the source filed them. Calls follow the shape of the dose curve; as a rule, active = well fitted cell-killing curve with a large enough effect in the repeat runs; inconclusive = weak or mixed curves, or effect the other way; inactive = flat fitted curve, though single readings scatter.
# Experiment: qHTS RealTime-Glo MT Cell Viability Assay in HepG2 cells - 40 hour (AID 1224870); also: nearly all actives have a fitted effect of over 50% in size
# Conditions: RealTime-Glo luminescence; series mostly up to 76.8 µM
# Description: National Center for Advancing Translational Sciences [NCATS]
# NIH Chemical Genomics Center [NCGC]
# U.S. Environmental Protection Agency [EPA]
# National Institutes of Environmental Health Sciences [NIEHS]
# National Toxicology Program [NTP]
# U.S. Food and Drug Administration [FDA]
# Measure of cell viability is critical in the cell-base assay. Analysis of cell viability is necessary for the characterization of cell responses to cytotoxic drugs and environmental stress. A RealTime-Glo MT Cell Viability Assay to monitor cell viability in real time of continues cell culture during 40 hours of compound treatment was used to screen Tox21 10K library compounds in HepG2 cells. The RealTime-Glo MT Cell Viability Assay is a nonlytic, homogeneous, bioluminescent method to measure cell viability in real time using a simple, plate-based method. The assay involves adding NanoLuc luciferase and a cell-permeant prosubstrate to cells in culture. Viable cells reduce the proprietary prosubstrate to generate a substrate for NanoLuc luciferase. This substrate diffuses from cells into the surrounding culture medium, where it is rapidly used by the NanoLuc Enzyme to produce a luminescent signal. The signal correlates with the number of viable cells, making the assay well suited for cytotoxicity studies.
# Tox21 Assay Protocol Summary:
# The mixture of HepG2 cell suspension and reagents were dispensed at 600cells/6 ul/well in 1536-well tissue culture treated black solid bottom plates using a Multidrop dispenser. After the assay plates were incubated at a 37 C/5% CO2 incubator for 5 hours, 23 nL of compounds dissolved in DMSO, positive and negative controls was transferred to the assay plate by a pintool work station. The plates were incubated at 37 C for 40 hours. The luminescence intensity were measured at 0h, 8h, 16h, 24h, 32h and 40h time points using ViewLux plate reader during compound treatment.
# Potency is read from the fitted curve at half-maximal effect.
SMILES,Potency,"activity change, negative = cytotoxic"
ClCCl,inactive,
C=CCn1c(=O)n(CC=C)c(=O)n(CC=C)c1=O,inactive,
CC(C)(C)CC(C)(C)c1ccc(Nc2ccc(C(C)(C)CC(C)(C)C)cc2)cc1,,-1.04% [at 6.97 µM] (inactive)
CCCC1CCC(=O)CC1,inactive,
Cc1cccc(C(=O)O)c1O,inactive,
CC[N+](CC)(CC)CCOc1ccc(/C=C/c2ccccc2)cc1,23.9 µM (active),
C[Si](Cl)(c1ccccc1)c1ccccc1,inactive,
Cc1c(C)c([N+](=O)[O-])c(C(C)(C)C)c([N+](=O)[O-])c1C,inactive,
CC1(C)CCC[C@]2(C)[C@H]3CCO[C@]3(C)CC[C@@H]12,inactive,
O=C1c2ccccc2C(=O)N1SC1CCCCC1,inactive and 43.6 µM (active),
O=C(O)c1cc(N=Nc2ccc([N+](=O)[O-])cc2)ccc1O,inactive,
CCCC(=O)OCCc1ccccc1,inactive,
CCN(CCN)c1cccc(C)c1,inactive,
Cc1c(C)c2c(c(C)c1O)CC[C@@](C)(CCC[C@H](C)CCC[C@H](C)CCCC(C)C)O2,inactive,
O=C1CCCCCCCCCCCCCCCO1,inactive,
Cc1cc(=O)oc2cc(O)cc(O)c12,inactive,
CCC(C)(CCC(C)C)C(=O)[O][Sn]([CH3])([CH3])[O]C(=O)C(C)(CC)CCC(C)C (stereo not given),inactive,
CCO[C@@H]1O[C@H](C(COCc2ccccc2)OCc2ccccc2)[C@H](OCc2ccccc2)[C@H]1O (stereo not given in full),inactive,
NC(=O)c1cccc([N+](=O)[O-])c1,inactive,
CC(=O)c1ccc(C(C)=O)cc1,inactive,

SMILES,Potency,"activity change, negative = cytotoxic"
C=CC(=O)OCCOC(=O)C=C,inactive,
COc1ccc(NC(=O)CC(C)=O)cc1,inactive,
C#C[C@]1(OC(C)=O)CC[C@H]2[C@@H]3CCC4=C/C(=N/O)CC[C@@H]4[C@H]3CC[C@@]21CC,inactive,
Cc1c(C)c2c(c(C)c1OC(=O)c1cccnc1)CC[C@@](C)(CCC[C@H](C)CCC[C@H](C)CCCC(C)C)O2,inactive,
CCCC(=O)OC(C)(C)Cc1ccccc1,inactive,
CCOC(=O)NNc1ccc(N(CC)CC(C)O)nn1 (stereo not given),inactive,
O=[N+]([O-])c1cccc(C(F)(F)F)c1,inactive,
COc1cccc2c1C(=O)c1c(O)c3c(c(O)c1C2=O)C[C@@](O)(C(C)=O)C[C@@H]3O[C@H]1C[C@H](N)[C@H](O)[C@H](C)O1,19.6 µM (active),
O=c1oc2cc(O)ccc2c2oc3cc(O)ccc3c12,inactive,
O[C@@H]([C@H](O)[C@H](O)CBr)[C@H](O)CBr,inactive,
C#C[C@]1(O)CC[C@H]2[C@@H]3[C@H](C)CC4=C(CCC(=O)C4)[C@H]3CC[C@@]21C,inactive,
[Cl][Pt-2]([Cl])([Cl])[Cl],inactive,
S=C([S-])NCCNC(=S)[S-].S=C([S-])NCCNC(=S)[S-].[Mn+2].[Zn+2],inactive,
S=c1nccc[nH]1,inactive,
Cc1ccc(C(C)C)cc2c(C)ccc1-2,inactive,
OC1CCCc2ccccc21 (stereo not given),inactive,
CC(C)(C)C1CCC(=O)CC1,inactive,
CCCCCCCCCCC[C@@H](C[C@@H]1OC(=O)[C@H]1CCCCCC)OC(=O)[C@H](CC(C)C)NC=O,inactive,
Sc1nc2ccccc2s1,inactive,
CC(=O)OCC=C(C)C,inactive,
